Common to all, as to test: qHTS profiling for inhibitors of Plasmodium falciparum proliferation (AID 504749); further: nearly all actives have a fitted effect of over 60% in size
Settings in all cases: P. falciparum in erythrocytes, SYBR Green DNA, 72 h; series mostly up to 28.7 µM
Background: qHTS replaces the single test concentration by a dilution series.

The test system of one experiment is ICS. The procedure, abridged:
(§1)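 Fluorescence of SYBR Green-bound parasite DNA, read at 485/535 nm, served as the growth measure. Infected erythrocytes were cultured with compound 72 h; artemisinin (0.29 uM) and DMSO wells defined the normalization range.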

In a further experiment the test system is N140. The method in brief:
as §1

The test system of the next experiment is P93_24. The method in brief:
as §1

The next experiment relates to P94_40. The procedure, abridged:
as §1

A further experiment deals with PAD. The procedure, abridged: as §1
A further experiment relates to PC26. The procedure, abridged: as §1
Another experiment has as its system PC49. The procedure, abridged:
as §1

The test system of another experiment is SC27B. The method in brief:
as §1

A further experiment relates to JCK. The procedure, abridged:
as §1

In the next experiment the test system is PC15. The method in brief:
as §1

The structures appear in SMILES notation. Inconclusive results are not listed. Activity calls are given as the source filed them. The call rests on the fitted dose curve; in most records, active means well fitted inhibition curve with a large enough effect; inconclusive means small, poorly fitted or top-dose-only effect; inactive means flat fitted curve, though single readings scatter.
Potency means the concentration at half of the fitted maximal effect.

Take `Clc1ccc(COC(Cn2ccnc2)c2ccc(Cl)cc2Cl)c(Cl)c1` (configuration not stated): the Potency in the experiment with ICS was 1 µM (active); in the experiment on N140 it was 2.24 µM (active); in the experiment with P93_24 it was 1.41 µM (active); with P94_40, 2.82 µM (active); with PAD it was 3.55 µM (active); in the experiment on PC26 it was 2.56 µM (active). For the same compound, in the experiment with SC27B, the Potency is 2.82 µM (active). The call in the experiment with PC49 was inactive.

Consider `O=C1C(CCC(O)c2ccc(F)cc2)C(c2ccc(O)cc2)N1c1ccc(F)cc1` (configuration not stated), for which the Potency entry with ICS, with N140, in the experiment with P93_24, with P94_40, in the experiment with PAD and with PC26 was “inactive” throughout. In the experiment with SC27B, the Potency result was “inactive”. Further, the outcome with JCK, in the experiment on PC15 and in the experiment with PC49 was inactive.

`COc1cc2c(cc1OC)CC(=O)N(CCCN(C)C[C@H]1Cc3cc(OC)c(OC)cc31)CC2`: the compound was called inactive in the experiment on JCK, with PC15 and in the experiment on PC49. Besides, the Potency entry with N140, in the experiment on P93_24, in the experiment on P94_40, in the experiment on PAD, in the experiment with PC26 and with SC27B was “inactive” throughout.

As for `N#Cc1c(N(CC(=O)O)CC(=O)O)sc(C(=O)O)c1CC(=O)O`, the Potency result in the experiment on ICS, in the experiment with N140, in the experiment on P93_24, with P94_40, with PAD and with PC26 was “inactive” in each case. Also, the Potency result in the experiment on SC27B is “inactive”. For the same compound, the compound was called inactive in the experiment with JCK, with PC15 and with PC49.

Take `CN1CC(=O)N2C(Cc3c([nH]c4ccccc34)[C@H]2c2ccc3c(c2)OCO3)C1=O` (some centres not stated): the call in the experiment with JCK, with PC15 and with PC49 was inactive. Besides, the Potency result in the experiment on N140, in the experiment with P94_40, in the experiment on PAD, in the experiment on PC26 and in the experiment on SC27B was “inactive” in each case.

`COc1ccnc(CS(=O)c2nc3ccc(OC(F)F)cc3[nH]2)c1OC` (configuration not stated): the Potency entry with ICS, in the experiment on N140, in the experiment on P93_24, in the experiment on P94_40, in the experiment on PAD and in the experiment on SC27B was “inactive” in each case. For the same compound, the result in the experiment on JCK, in the experiment with PC15 and in the experiment with PC49 was inactive.

Take `COc1c(C)c2c(c(O)c1CC=C(C)CCC(=O)OCCN1CCOCC1)C(=O)OC2`: the Potency is 7.94 µM (active) in the experiment with ICS; 8.91 µM (active) in the experiment with N140; 7.08 µM (active) in the experiment on P93_24; 7.94 µM (active) with P94_40; 11.2 µM (active) in the experiment with PAD; 5.01 µM (active) with SC27B. In addition, the result with PC15 and in the experiment on PC49 was inactive.

With `CS(=O)(=O)c1ccc(C2=C(c3ccccc3)C(=O)OC2)cc1`, the Potency result in the experiment with ICS, in the experiment on N140, in the experiment with P93_24, in the experiment on P94_40, in the experiment with PAD and with PC26 was “inactive” each time. In the experiment with SC27B, the Potency entry is “inactive”. The call in the experiment with JCK, in the experiment with PC15 and with PC49 was inactive.

Consider `NS(=O)(=O)c1cc(Cl)c(Cl)c(S(N)(=O)=O)c1`, for which the Potency result with ICS, with N140, with P93_24, in the experiment on P94_40, in the experiment on PAD and in the experiment with PC26 was “inactive” each time. Besides, the Potency result in the experiment on SC27B is “inactive”. In addition, the compound was classed as inactive with JCK, in the experiment with PC15 and in the experiment with PC49.

As to `O=C(O)c1nc(=O)[nH]c(=O)[nH]1`, the Potency entry with ICS, in the experiment with N140, with P93_24, in the experiment with P94_40, in the experiment with PAD and with PC26 was “inactive” in each case. Also, in the experiment with SC27B, the Potency result was “inactive”. Moreover, the call in the experiment on JCK, with PC15 and with PC49 was inactive.

Take `N#CC(c1ccc(Cl)cc1)c1c(Cl)cc(-n2ncc(=O)[nH]c2=O)cc1Cl` (configuration not stated): the result in the experiment on JCK, in the experiment on PC15 and with PC49 was inactive. Further, the Potency entry in the experiment on N140, in the experiment with P93_24, with P94_40, with PAD, in the experiment on PC26 and with SC27B was “inactive” throughout.

As for `CC(C)CN(C[C@@H](O)[C@H](Cc1ccccc1)NC(=O)O[C@H]1CO[C@H]2OCC[C@H]21)S(=O)(=O)c1ccc(N)cc1`, the call with JCK, in the experiment on PC15 and in the experiment on PC49 was inactive. The Potency result in the experiment with P93_24, in the experiment with P94_40, in the experiment on PC26 and with SC27B was “inactive” throughout.

Consider `CN1CCN2c3ncccc3Cc3ccccc3C2C1` (configuration not stated), for which, in the experiment on ICS, the Potency is 11.2 µM (active). In addition, the call with JCK, in the experiment with PC15 and in the experiment on PC49 was inactive. Also, the Potency entry in the experiment on P94_40 and in the experiment on SC27B was “inactive” in each case.

As for `C=C1c2cccc(O)c2C(O)=C2C(=O)[C@@]3(O)C(O)=C(C(N)=O)C(=O)[C@@H](N(C)C)[C@@H]3[C@@H](O)[C@H]12`, the call in the experiment with JCK, with PC15 and in the experiment with PC49 was inactive. For the same compound, the Potency result in the experiment with N140, in the experiment with P94_40, with PAD, in the experiment on PC26 and in the experiment with SC27B was “inactive” each time.

Turning to `Cc1cc2nc3c(=O)[nH]c(=O)nc-3n(CC(O)C(O)C(O)CO)c2cc1C` (configuration not stated), the Potency result in the experiment on ICS, in the experiment with N140, with P93_24, in the experiment on P94_40, in the experiment on PAD and in the experiment with PC26 was “inactive” each time. Further, the Potency entry in the experiment on SC27B is “inactive”. Moreover, the compound was classed as inactive in the experiment on JCK, in the experiment on PC15 and in the experiment on PC49.
